Relative cell viability data for 46 compounds are collected here from the supplement of paper PMC10670038.

Each structure is given as a SMILES string. Counter-ions that a name gives are not always drawn. ± gives the standard deviation of the averaged measurements. Over roughly 2,000 compounds, “relative cell viability vs DMSO, compound alone” has its median near 1.1; the lowest 2% begin near 0.29. The sample holds the lowest values, similar compounds and a random draw of the others, so the mix is not that of the screen.

This experiment deals with TE10. The experiment is described as follows: relative cell viability vs DMSO, compound alone (fraction); TE10 is an esophageal squamous carcinoma line; higher = less cytotoxic. As to conditions: 2 µM; 48 h. The procedure: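 TE10 ESCC cells (1,000/well, 384-well plates) were treated with Selleck bioactive library compounds at 2 uM alone for 48 h. Viability was read by CellTiter-Glo and expressed relative to DMSO wells. Two technical replicates (A, B).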
Compound `Nc1nc2c(ncn2[C@@H]2O[C@H](CO)[C@@H](O)[C@H]2O)c(=O)[nH]1` [Guanosine] came in with a relative cell viability of 1.06 ± 0.032.
In the case of `Nc1ncnc2c1ncn2[C@@H]1O[C@H](CO)[C@@H](O)[C@H]1O` [Adenosine] it was 1.165 ± 0.0028; in that of `Nc1ncnc2c1ncn2[C@@H]1O[C@H](CO)[C@@H](O)[C@@H]1O` [Vidarabine], 1.08 ± 0.033.
Compound `Nc1nc(F)nc2c1ncn2[C@@H]1O[C@H](COP(=O)(O)O)[C@@H](O)[C@@H]1O` [Fludarabine Phosphate] registered a relative cell viability of 0.214 ± 0.058.
`Nc1nc(Cl)nc2c1ncn2[C@@H]1O[C@H](CO)[C@@H](O)[C@@H]1F` [Clofarabine] yielded a relative cell viability of 0.932 ± 0.038.
The compound `Nc1nc(F)nc2c1ncn2[C@@H]1O[C@H](CO)[C@@H](O)[C@@H]1O` [Fludarabine] registered a relative cell viability of 0.291 ± 0.0055.
The compound `CCN(CC)CCOC(=O)c1ccc(N)cc1Cl` [Chloroprocaine HCl] yielded a relative cell viability of 1.15 ± 0.027.
Under `Nc1nc2c(ncn2COC(CO)CO)c(=O)[nH]1` [Ganciclovir] stands 1.069 ± 0.0057; under `O=C(/C=C/N1C[C@H]2C[C@@H]1CN2c1ccccn1)c1ccccc1O`, 1.06 ± 0.02; under `COc1ccc(-n2nc(C(N)=O)c3c2C(=O)N(c2ccc(N4CCCCC4=O)cc2)CC3)cc1` [Apixaban], 1.1 ± 0.027.
On to `Cc1coc2c1C(=O)C(=O)c1c-2ccc2c(C)cccc12` [Tanshinone I], for which the relative cell viability came out at 1.11 ± 0.051.
Under `CO[C@H]1/C=C/O[C@@]2(C)Oc3c(C)c(O)c4c(O)c(c(/C=N/N5CCN(C)CC5)c(O)c4c3C2=O)NC(=O)/C(C)=C\C=C\[C@H](C)[C@H](O)[C@@H](C)[C@@H](O)[C@@H](C)[C@H](OC(C)=O)[C@@H]1C` [Rifampin] stands 1.049 ± 0.003.
In the case of `O=C(/C=C\n1cnc(-c2cc(C(F)(F)F)cc(C(F)(F)F)c2)n1)NNc1ccccn1` [Verdinexor (KPT-335)] it was 0.3315 ± 0.0025; in that of `COc1cc(-c2ncn(/C=C\C(=O)OC(C)C)n2)cc(C(F)(F)F)c1`, 0.26 ± 0.011.
In the case of `O=C(/C=C\n1cnc(-c2cc(C(F)(F)F)cc(C(F)(F)F)c2)n1)NNc1cnccn1` it was 0.2768 ± 0.0027; in that of `O=C(/C=C/n1cnc(-c2cc(C(F)(F)F)cc(C(F)(F)F)c2)n1)N1CC(F)(F)C1`, 0.473 ± 0.06.
Turning to `CCN(CC)CCNC(=O)c1c(C)[nH]c(/C=C2\C(=O)Nc3ccc(F)cc32)c1C` [Sunitinib], the relative cell viability was 1 ± 0.095.
Turning to `CCN(CC)CCNC(=O)c1c(C)[nH]c(/C=C2\C(=O)Nc3ccc(F)cc32)c1C` [Sunitinib Malate], the relative cell viability came to 1.11 ± 0.037.
Under `Cc1[nH]nc2ccc(-c3cncc(OC[C@@H](N)Cc4ccccc4)c3)cc12` stands 0.5847 ± 0.0027.
As to `C[C@]12CC[C@H](O)CC1=CC[C@@H]1[C@@H]2CC[C@]2(C)C(n3cnc4ccccc43)=CC[C@@H]12` [Galeterone], the relative cell viability was found to be 1.06 ± 0.14.
In the case of `CO[C@H]1C[C@@H]2CC[C@@H](C)[C@@](O)(O2)C(=O)C(=O)N2CCCC[C@H]2C(=O)O[C@H]([C@H](C)C[C@@H]2CC[C@H](n3cnnn3)[C@H](OC)C2)CC(=O)[C@H](C)/C=C(\C)[C@@H](O)[C@@H](OC)C(=O)[C@H](C)C[C@H](C)/C=C/C=C/C=C/1C` [Zotarolimus(ABT-578)] it was 0.888 ± 0.073; in that of `CC(=O)Oc1cccc2c1C(=O)c1c(OC(C)=O)cc(C(=O)O)cc1C2=O` [Diacerein], 1.11 ± 0.023; in that of `CC1(C)C=C(CN2C/C(=C\c3ccc(F)cc3)C(=O)/C(=C/c3ccc(F)cc3)C2)C(C)(C)N1O`, 0.8405 ± 0.0057.
The compound `C=CC(=O)N1CC(=Cc2ccc([N+](=O)[O-])cc2)C(=O)C(=Cc2ccc([N+](=O)[O-])cc2)C1` registered a relative cell viability of 0.0554 ± 0.0028.
In the case of `CNC(=O)c1c(F)cccc1Nc1nc(Nc2cc3c(cc2OC)CCN3C(=O)CN(C)C)nc2[nH]ccc12` it was 1.06 ± 0.052.
`CC[C@@H](C)Nc1cc(C(=O)N[C@H]2C[C@H]3CC[C@@H](C2)N3c2ccc(C(=O)C3CC3)cn2)c(C)cc1C(N)=O` had a relative cell viability of 0.449 ± 0.023.
As for `O=C(O)c1cc(/N=N/c2ccc(S(=O)(=O)Nc3ccccn3)cc2)ccc1O` [Sulfasalazine], the relative cell viability turned out to be 1.04 ± 0.026.
Under `CCc1nc(-c2cccc(C)c2)c(-c2ccnc(NC(=O)c3ccccc3)c2)s1` stands 1.0779 ± 0.0008.
In the case of `Cc1ccc([N+](=O)[O-])cc1S(=O)(=O)N(C)/N=C/c1cnc2ccc(Br)cn12` it was 0.287 ± 0.012; in that of `COc1cc(C(C)=O)ccc1O` [Apocynin], 1.07 ± 0.059.
The compound `CCCCOc1c(C(=O)c2c(F)cc(C)cc2F)c[nH]c2nncc1-2` returned a relative cell viability of 0.904 ± 0.014.
As to `CCOC(=O)CCNc1cc(N2CCc3ccccc3CC2)nc(-c2ccccn2)n1`, the relative cell viability was found to be 0.957 ± 0.1.
For `CNC[C@@H](O)c1ccc(O)c(O)c1` [L-Adrenaline], the relative cell viability was 1.06 ± 0.028.
Under `COCC[n+]1c2c(n(Cc3cnccn3)c1C)C(=O)c1ccccc1C2=O` [YM155 (Sepantronium Bromide)] stands 0.0556 ± 0.0047.
Under `CC1(C)S[C@@H]2[C@H](NC(=O)[C@H](NC(=O)N3CCNC3=O)c3ccccc3)C(=O)N2[C@H]1C(=O)O` [Azlocillin sodium salt] stands 1.09 ± 0.026.
In the case of `CC(C)(OCc1nn(Cc2ccccc2)c2ccccc12)C(=O)O` [Bindarit] it was 1.1 ± 0.053.
In the case of `C=C[C@]1(C)C[C@@H](OC(=O)CS[C@@H]2C[C@H]3CC[C@@H](C2)N3C)[C@]2(C)[C@H](C)CC[C@]3(CCC(=O)[C@H]32)[C@@H](C)[C@@H]1O` [Retapamulin], the relative cell viability is 1.29 ± 0.028.
In the case of `CCC[C@@H]1C[C@@H](C(=O)N[C@@H]([C@H]2O[C@H](SC)[C@H](O)[C@@H](O)[C@H]2O)[C@@H](C)O)N(C)C1` [Lincomycin HCl] it was 1.12 ± 0.073.
`CCC(=O)Nc1cccc(Oc2nc(Nc3ccc(N4CCN(C)CC4)cc3OC)ncc2Cl)c1` had a relative cell viability of 1.16 ± 0.059.
In the case of `Clc1ccc(Nc2nnc(Cc3ccncc3)c3ccccc23)cc1` [Vatalanib (PTK787) 2HCl] it was 1.16 ± 0.022; in that of `Cc1[nH]c2ccccc2c1CCNCc1ccc(/C=C/C(=O)NO)cc1` [Panobinostat (LBH589)], 0.0672 ± 0.00084; in that of `CN(C)Cc1ccc(S(=O)(=O)n2ccc(/C=C/C(=O)NO)c2)cc1` [Resminostat], 0.908 ± 0.028.
Regarding `Cc1[nH]c2ccccc2c1CCNC(=O)c1cccs1`, the relative cell viability was found to be 1.08 ± 0.069.
On to `COc1ccc(-c2coc3cc(O)ccc3c2=O)cc1` [Formononetin], for which the relative cell viability worked out at 0.901 ± 0.044.
Take `O=C(O)c1ccc(C=C2SC(=S)N(c3cccc(C(F)(F)F)c3)C2=O)cc1`: the relative cell viability turned out to be 1.04 ± 0.026.
Under `O=C(CCCN1CC=C(n2c(=O)[nH]c3ccccc32)CC1)c1ccc(F)cc1` [Droperidol] stands 1.08 ± 0.044.
